From PubChem BioAssay (NCI)
The panel holds about 83,000 compounds, 20% with a hit somewhere; the sample as a whole holds those more often.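 Assay: single dose, 48 h. Readout: percent growth (0 = no net growth; negative = cell death). Active: <10.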 Calls of active or inactive are those of the source.

Experiments:
Test in all cases: NCI-60 one-dose screen, 48 h (100 = growth as untreated, 0 = no growth, -100 = all killed)
Details in all cases: 10 µM
DU-145 prostate = tested on: DU-145 prostate
K-562 leukemia = tested on: K-562 leukemia
MALME-3M melanoma = tested on: MALME-3M melanoma
MDA-MB-231 breast = tested on: MDA-MB-231 breast
RXF 393 renal = tested on: RXF 393 renal
SF-268 CNS = tested on: SF-268 CNS
SF-295 CNS = tested on: SF-295 CNS
SF-539 CNS = tested on: SF-539 CNS
UACC-257 melanoma = tested on: UACC-257 melanoma
M14 melanoma = tested on: M14 melanoma
HCT-15 colon = tested on: HCT-15 colon
HT29 colon = tested on: HT29 colon
SNB-75 CNS = tested on: SNB-75 CNS
SNB-19 CNS = tested on: SNB-19 CNS
U251 CNS = tested on: U251 CNS
PC-3 prostate = tested on: PC-3 prostate
SK-MEL-5 melanoma = tested on: SK-MEL-5 melanoma
UACC-62 melanoma = tested on: UACC-62 melanoma
LOX IMVI melanoma = tested on: LOX IMVI melanoma
SK-MEL-28 melanoma = tested on: SK-MEL-28 melanoma

Measured: growth

CN1C(=O)/C(=C/c2nccs2)SC1=S
inactive: DU-145 prostate 91.2% | K-562 leukemia 66.8% | MALME-3M melanoma 82.1% | MDA-MB-231 breast 87.5% | RXF 393 renal 103% | SF-268 CNS 104% | SF-295 CNS 93.2% | SF-539 CNS 95.4% | UACC-257 melanoma 85.4% | M14 melanoma 87.2% | HCT-15 colon 68.8% | HT29 colon 99.4% | SNB-75 CNS 66.4% | SNB-19 CNS 90.5% | U251 CNS 90.7% | PC-3 prostate 109% | SK-MEL-5 melanoma 96.6% | UACC-62 melanoma 79% | LOX IMVI melanoma 62.7% | SK-MEL-28 melanoma 95.8%

O=C(c1ccc(Cl)cc1)C1[C@H](c2ccccc2Br)[C@@H](c2ccccc2)NC12C(=O)Nc1ccc(Cl)cc12 (stereo partly drawn)
inactive: DU-145 prostate 29.1% | MALME-3M melanoma 51.8% | SF-268 CNS 23.4% | SF-295 CNS 15.2% | SF-539 CNS 39.7% | UACC-257 melanoma 42.5% | M14 melanoma 25.2% | SNB-75 CNS 36.5% | SNB-19 CNS 33.6% | PC-3 prostate 38.1% | SK-MEL-5 melanoma 15.9% | UACC-62 melanoma 22% | SK-MEL-28 melanoma 55.4%
active: K-562 leukemia 7.94% | MDA-MB-231 breast 5.9% | RXF 393 renal -33.7% | HCT-15 colon 8.84% | HT29 colon -14.6% | U251 CNS 6.14% | LOX IMVI melanoma -91%

N#Cc1c(Cl)nc(SCc2ccc(F)cc2)nc1-c1ccc(F)cc1
inactive: DU-145 prostate 92.5% | K-562 leukemia 69.8% | MALME-3M melanoma 112% | MDA-MB-231 breast 94.6% | RXF 393 renal 89.7% | SF-268 CNS 96.2% | SF-295 CNS 90% | SF-539 CNS 91.9% | UACC-257 melanoma 100% | M14 melanoma 103% | HCT-15 colon 87% | HT29 colon 66.6% | SNB-75 CNS 123% | SNB-19 CNS 98% | U251 CNS 92.8% | PC-3 prostate 91.1% | SK-MEL-5 melanoma 86.2% | UACC-62 melanoma 86% | LOX IMVI melanoma 90.2%

COc1ccc2[nH]c(=O)c(CSc3nccc(-c4ccc(Cl)cc4)n3)cc2c1
active: RXF 393 renal -23.7% | SF-295 CNS -20.3% | SF-539 CNS -70.3% | UACC-257 melanoma 6.77% | SNB-75 CNS -11.5%
inactive: DU-145 prostate 44.8% | K-562 leukemia 23.2% | MALME-3M melanoma 46.4% | MDA-MB-231 breast 18.4% | SF-268 CNS 28.8% | M14 melanoma 55.2% | HCT-15 colon 36.3% | HT29 colon 33.9% | SNB-19 CNS 40.5% | U251 CNS 13% | PC-3 prostate 29.3% | SK-MEL-5 melanoma 44.8% | UACC-62 melanoma 37.9% | LOX IMVI melanoma 27.9% | SK-MEL-28 melanoma 45.3%

COc1cc(/C=N/NC(=O)c2ccc3nc(-c4ccc(Cl)cc4)[nH]c3c2)cc(OC)c1OC
inactive: HCT-15 colon 55.7%
active: DU-145 prostate -28.7% | K-562 leukemia -12.4% | MALME-3M melanoma -92.8% | MDA-MB-231 breast -74.5% | RXF 393 renal -84.3% | SF-268 CNS -33.9% | SF-295 CNS -73.7% | SF-539 CNS -95.7% | UACC-257 melanoma -47.7% | M14 melanoma -28% | HT29 colon -50.2% | SNB-75 CNS -47.5% | SNB-19 CNS -94.1% | U251 CNS -86.6% | PC-3 prostate -41.6% | SK-MEL-5 melanoma -82.6% | UACC-62 melanoma -76.7% | LOX IMVI melanoma -81.1% | SK-MEL-28 melanoma -87.9%

Cn1cc(-c2cc(N)n3nc(-c4c[nH]c5ccc(Br)cc45)cc3n2)c2cc(Br)cnc21
active: DU-145 prostate -75.6% | K-562 leukemia -27.4% | MALME-3M melanoma -92.1% | MDA-MB-231 breast -82.5% | RXF 393 renal -71.2% | SF-268 CNS -22.5% | SF-295 CNS -86.4% | SF-539 CNS -97.6% | UACC-257 melanoma -65.4% | M14 melanoma -90.6% | HCT-15 colon -96.3% | HT29 colon -86.3% | SNB-75 CNS -19.6% | SNB-19 CNS -35.9% | U251 CNS -76.5% | PC-3 prostate -44.8% | SK-MEL-5 melanoma -99% | UACC-62 melanoma -75% | LOX IMVI melanoma -94.5%

COc1ccc(OC)c(/C=N/NC(=O)c2ccc3nc(-c4ccc(Cl)cc4)[nH]c3c2)c1
inactive: DU-145 prostate 48% | K-562 leukemia 47.1% | MALME-3M melanoma 81.6% | MDA-MB-231 breast 10.3% | SF-268 CNS 57% | SF-295 CNS 48.1% | SF-539 CNS 54.7% | UACC-257 melanoma 114% | M14 melanoma 69.1% | HCT-15 colon 41.8% | HT29 colon 79.7% | SNB-75 CNS 72.8% | SNB-19 CNS 54.3% | U251 CNS 74.3% | PC-3 prostate 41.5% | SK-MEL-5 melanoma 31.2% | UACC-62 melanoma 75.7% | LOX IMVI melanoma 65.4% | SK-MEL-28 melanoma 85.4%
active: RXF 393 renal 3.46%

CCN1CCN(Cc2ccc(NC(=O)c3cccc(-n4cc(-c5ccc(NC(C)=O)nc5)nn4)c3)cc2C(F)(F)F)CC1
active: K-562 leukemia -28.4%
inactive: DU-145 prostate 104% | MALME-3M melanoma 53.1% | MDA-MB-231 breast 75.8% | RXF 393 renal 102% | SF-268 CNS 123% | SF-295 CNS 93.1% | SF-539 CNS 73.1% | UACC-257 melanoma 87% | M14 melanoma 78.3% | HCT-15 colon 83.9% | HT29 colon 61.7% | SNB-75 CNS 104% | SNB-19 CNS 122% | U251 CNS 86.6% | PC-3 prostate 112% | SK-MEL-5 melanoma 87.3% | UACC-62 melanoma 82.4% | LOX IMVI melanoma 72.4% | SK-MEL-28 melanoma 53.3%

O=C1NC(=NC2CCCCCC2)N/C1=C\c1ccc2ncoc2c1
active: RXF 393 renal -8.82% | SF-539 CNS -2.22%
inactive: DU-145 prostate 31.1% | K-562 leukemia 38.1% | MALME-3M melanoma 66.4% | MDA-MB-231 breast 50.9% | SF-268 CNS 35% | SF-295 CNS 47.5% | UACC-257 melanoma 48.7% | M14 melanoma 64.4% | HCT-15 colon 13% | HT29 colon 56.1% | SNB-75 CNS 14.7% | SNB-19 CNS 29.7% | U251 CNS 32.7% | PC-3 prostate 53.8% | SK-MEL-5 melanoma 21.1% | UACC-62 melanoma 19.3% | LOX IMVI melanoma 22.2% | SK-MEL-28 melanoma 27.5%

O=C(c1ccc(Cl)cc1)C1[C@H](c2ccccc2Br)[C@@H](c2ccccc2)NC12C(=O)Nc1ccc(Br)cc12 (stereo partly drawn)
active: K-562 leukemia 6.68% | MDA-MB-231 breast 2.81% | RXF 393 renal -26.1% | HCT-15 colon 9.81% | HT29 colon -36% | U251 CNS -29.1% | PC-3 prostate 6.63% | LOX IMVI melanoma -100%
inactive: DU-145 prostate 29.7% | MALME-3M melanoma 50.1% | SF-268 CNS 32.7% | SF-295 CNS 14.9% | SF-539 CNS 30.2% | UACC-257 melanoma 10.3% | M14 melanoma 27.5% | SNB-75 CNS 31.9% | SNB-19 CNS 36.2% | SK-MEL-5 melanoma 14.4% | UACC-62 melanoma 19.6% | SK-MEL-28 melanoma 43.8%

O=c1oc2ccc(-c3ccc(F)cc3F)cc2c(=O)n1-c1ccc(Cl)c(C(F)(F)F)c1
inactive: DU-145 prostate 14.2% | K-562 leukemia 10.1% | SF-268 CNS 12% | M14 melanoma 21.5% | SNB-19 CNS 14.7%
active: MALME-3M melanoma -26.7% | MDA-MB-231 breast -19.8% | RXF 393 renal -14.3% | SF-295 CNS -74% | SF-539 CNS -7.49% | UACC-257 melanoma -5.73% | HCT-15 colon -12% | HT29 colon 9.55% | SNB-75 CNS -4.03% | U251 CNS 7.99% | PC-3 prostate 0.205% | SK-MEL-5 melanoma -91.4% | UACC-62 melanoma -54.1% | LOX IMVI melanoma -38.6% | SK-MEL-28 melanoma -20.1%

CNCc1cccc2c1OCCCCCC[C@@](C)(O)CC1(CC1)S(=O)(=O)c1ccc(cc1)-c1cnc(N)c(n1)C(=O)N2
active: DU-145 prostate -84.5% | K-562 leukemia -37.5% | MALME-3M melanoma -75.2% | MDA-MB-231 breast -92.8% | RXF 393 renal -94.2% | SF-268 CNS -64.2% | SF-295 CNS -100% | SF-539 CNS -98.9% | UACC-257 melanoma -75% | M14 melanoma -38.6% | HCT-15 colon -96.6% | HT29 colon -87% | SNB-75 CNS -93.8% | SNB-19 CNS -97.4% | U251 CNS -83.8% | PC-3 prostate -59% | SK-MEL-5 melanoma -100% | UACC-62 melanoma -90.8% | LOX IMVI melanoma -100% | SK-MEL-28 melanoma -93.6%

N#Cc1c(NC(=O)c2cccc(C(F)(F)F)c2)sc2c1CCC(O)=C2
active: SK-MEL-5 melanoma -38.3%
inactive: DU-145 prostate 50.1% | K-562 leukemia 14.5% | MALME-3M melanoma 19.3% | MDA-MB-231 breast 39.6% | RXF 393 renal 50.7% | SF-268 CNS 38.6% | SF-295 CNS 35.3% | SF-539 CNS 48.1% | UACC-257 melanoma 30.1% | M14 melanoma 36.8% | HCT-15 colon 20.6% | HT29 colon 80.4% | SNB-75 CNS 46.7% | SNB-19 CNS 42.4% | U251 CNS 39.7% | PC-3 prostate 39% | UACC-62 melanoma 11.5% | LOX IMVI melanoma 33.9% | SK-MEL-28 melanoma 33.9%

O=C(c1ccc(Cl)cc1)C1[C@H](c2ccc(Br)cc2)[C@@H](c2ccccc2)NC12C(=O)Nc1ccc(Br)cc12 (stereo partly drawn)
active: DU-145 prostate -43.2% | K-562 leukemia -37.6% | MALME-3M melanoma -95.5% | MDA-MB-231 breast -96.1% | RXF 393 renal -94.8% | SF-268 CNS -28.6% | SF-295 CNS -97.2% | SF-539 CNS -88.8% | UACC-257 melanoma -71.3% | M14 melanoma 3.03% | HCT-15 colon -91.6% | HT29 colon -54.5% | SNB-75 CNS 0.834% | SNB-19 CNS -51% | U251 CNS -79.9% | PC-3 prostate -23.5% | SK-MEL-5 melanoma -60.3% | UACC-62 melanoma -83.9% | LOX IMVI melanoma -100% | SK-MEL-28 melanoma -93.8%
